Assay in all cases: qHTS profiling for inhibitors of Plasmodium falciparum proliferation (AID 504749); also: nearly all actives have a fitted effect of over 60% in size
What all share (conditions): P. falciparum in erythrocytes, SYBR Green DNA, 72 h; series mostly up to 28.7 µM
For orientation: Quantitative high-throughput screening tests each substance at several concentrations.

For one assay, the system named is CP269. The method in brief: (§1)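 Fluorescence of SYBR Green-bound parasite DNA, read at 485/535 nm, served as the growth measure. Infected erythrocytes were cultured with compound 72 h; artemisinin (0.29 uM) and DMSO wells defined the normalization range.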
A further assay deals with CP286. The method in brief:
as §1

The next assay relates to CP291. In outline:
as §1

The next assay concerns CP297. The method in brief:
as §1

In a further assay the test system is CP305. The method in brief: as §1
The subject of a further assay is CP315. The method in brief:
as §1

In another assay the test system is CP325. The method in brief: as §1
The next assay concerns CP329. The method in brief: as §1
The next assay concerns CP335. In outline:
as §1

Another assay has as its system DFO2036. The method in brief:
as §1

Records with an inconclusive call do not appear. Active and inactive are the calls of the source. Calls follow the shape of the dose curve; as a rule, active = well fitted inhibition curve with a large enough effect; inconclusive = small, poorly fitted or top-dose-only effect; inactive = flat fitted curve, though single readings scatter.
Potency is read from the fitted curve at half-maximal effect.

Take `Cc1cc(O)ccc1Cl`: the Potency result with CP269, in the assay on CP286, with CP291, with CP297, in the assay with CP305 and in the assay on CP315 was “inactive” throughout. Also, the Potency result in the assay with CP325, with CP329, in the assay with CP335 and in the assay with DFO2036 was “inactive” throughout.
Turning to `NC1=NC(=O)N2CC12` (configuration not stated), the Potency entry in the assay on CP297, with CP315, with CP325 and in the assay on CP329 was “inactive” throughout.
In the case of `C#CC1(O)CCC2C3CCC4=CC(=O)CCC4(C)C3CCC21C` (configuration not stated), the Potency result with CP269, with CP286, in the assay on CP291, with CP297, with CP305 and with CP315 was “inactive” in each case. The Potency entry in the assay with CP325, in the assay with CP329, with CP335 and in the assay with DFO2036 was “inactive” each time.
Regarding `CCCN1CCC[C@H](c2cccc(O)c2)C1`, the Potency result in the assay with CP269, in the assay with CP286, with CP291, in the assay with CP305, in the assay on CP315 and in the assay on CP325 was “inactive” in each case. The Potency entry in the assay on CP329, in the assay on CP335 and in the assay with DFO2036 was “inactive” throughout.
Consider `NC(=O)CN1CC(O)CC1=O` (configuration not stated), for which the Potency result in the assay on CP269, in the assay with CP286, with CP291, with CP297, with CP305 and in the assay with CP315 was “inactive” in each case. Moreover, the Potency result with CP325, in the assay on CP329, with CP335 and in the assay on DFO2036 was “inactive” in each case.
`CC(C)NC(C)Cc1ccc(I)cc1` (configuration not stated): the Potency result with CP269, with CP286, in the assay on CP291, in the assay with CP305, in the assay on CP315 and in the assay on CP325 was “inactive” in each case. Also, the Potency result in the assay on CP329 and in the assay on DFO2036 was “inactive” each time.
In the case of `CC[N+]1(CCOC(=O)C(O)(c2ccccc2)c2ccccc2)CCCCC1`, the Potency entry in the assay on CP269, in the assay on CP286, with CP291, in the assay with CP297, in the assay on CP305 and with CP315 was “inactive” throughout. The Potency result in the assay with CP325, in the assay with CP329, in the assay on CP335 and in the assay on DFO2036 was “inactive” in each case.
For the molecule `C[C@]12CCC(=O)C(O)=C1CC[C@@H]1[C@H]3CCC(=O)[C@@]3(C)CC[C@@H]12`, the Potency entry in the assay with CP269, in the assay with CP286, with CP291, with CP297, with CP305 and in the assay with CP315 was “inactive” throughout. The Potency result with CP325, in the assay on CP329 and in the assay on CP335 was “inactive” throughout.
Take `CC(=O)OCC1=C(C(=O)O)N2C(=O)[C@@H](N)[C@@H]2SC1`: the Potency entry in the assay on CP269, with CP286, in the assay with CP291, in the assay with CP297, in the assay on CP305 and with CP315 was “inactive” each time. Further, the Potency entry in the assay with CP325, in the assay with CP329 and in the assay with CP335 was “inactive” in each case.
Turning to `O=C(O)COc1ccccc1`, the Potency entry in the assay with CP269, in the assay with CP286, in the assay with CP291, in the assay with CP297, with CP305 and in the assay with CP315 was “inactive” in each case. For the same molecule, the Potency result with CP325, in the assay on CP329, with CP335 and in the assay on DFO2036 was “inactive” throughout.
On to `Cc1ccc(Cl)c(O)c1`, for which the Potency entry in the assay on CP269, in the assay on CP286, in the assay with CP291, in the assay on CP297, in the assay with CP305 and in the assay on CP315 was “inactive” each time. Moreover, the Potency entry with CP325, in the assay with CP329, in the assay with CP335 and with DFO2036 was “inactive” each time.
`COC(=O)[C@@H](N)CCCN=C(N)N[N+](=O)[O-]`: the Potency entry with CP269, in the assay on CP286, with CP291, with CP297, with CP305 and in the assay on CP315 was “inactive” each time. In addition, the Potency result in the assay with CP325, with CP329, in the assay on CP335 and with DFO2036 was “inactive” throughout.
`CCCCCCCCCCCCCCCC[N+](C)(C)C`: the Potency is 5.01 µM (active) in the assay with CP286; 13.5 µM (active) in the assay on CP291; 13.5 µM (active) in the assay with CP297; 12 µM (active) with CP325; 10.7 µM (active) in the assay with CP329; 8.49 µM (active) in the assay with CP335.
As for `CC(=O)[O][Hg][c]1ccccc1`, the Potency in the assay on CP269 is 4.78 µM (active); in the assay on CP286, 3.55 µM (active); with CP291, 4.26 µM (active); in the assay with CP297, 13.5 µM (active); in the assay with CP305 it was 4.26 µM (active); with CP325, 6.01 µM (active). Besides, the results for the Potency with CP335 and with DFO2036 were 5.36 µM (active) and 3.98 µM (active), respectively.
As for `COC(=O)c1cncn1C(C)c1ccccc1` (configuration not stated), the Potency result with CP269, in the assay on CP291, in the assay on CP297, with CP305, in the assay on CP315 and in the assay on CP325 was “inactive” throughout. Further, the Potency entry in the assay with CP329 and with CP335 was “inactive” throughout.
On to `CN1C2CCC1CC(OC(=O)c1cc(Cl)cc(Cl)c1)C2` (configuration not stated), for which the Potency entry in the assay on CP269, in the assay with CP286, in the assay with CP291, in the assay on CP305, in the assay with CP315 and with CP325 was “inactive” in each case. The Potency entry in the assay on CP329, in the assay on CP335 and with DFO2036 was “inactive” in each case.
Regarding `CN(C)[C@@H]1C(=O)C(C(N)=O)=C(O)[C@@]2(O)C(=O)C3=C(O)c4c(O)cccc4[C@@](C)(O)[C@H]3[C@H](O)[C@@H]12`, the Potency entry with CP269, with CP291, in the assay with CP305, with CP315, with CP325 and in the assay with CP329 was “inactive” in each case.
In the case of `COC(C)(C)CCCC(C)C/C=C/C(C)=C/C(=O)OC(C)C` (configuration not stated), the Potency result in the assay on CP315 and in the assay with DFO2036 was “inactive” each time.
Regarding `CCCCc1ccc(C(=O)O)nc1`, the Potency entry in the assay with CP269, with CP286, in the assay on CP291, in the assay with CP297, in the assay on CP305 and with CP315 was “inactive” each time. The Potency entry in the assay with CP325, in the assay with CP329, in the assay on CP335 and in the assay with DFO2036 was “inactive” throughout.
Consider `C=CCN1CC[C@]23CCCCC2[C@H]1Cc1ccc(O)cc13` (some centres not stated), for which the Potency result in the assay on CP269, in the assay on CP286, with CP291, in the assay on CP297, in the assay with CP305 and in the assay with CP315 was “inactive” in each case. Besides, the Potency entry in the assay with CP325, in the assay on CP329, with CP335 and in the assay on DFO2036 was “inactive” throughout.
As for `C1CCC(NC2CCCCC2)CC1`, the Potency result in the assay with CP269, with CP286, in the assay on CP291, in the assay with CP297, in the assay with CP305 and in the assay with CP315 was “inactive” each time. Moreover, the Potency result with CP325, in the assay with CP329, in the assay with CP335 and in the assay on DFO2036 was “inactive” in each case.
With `c1ccc(C2(c3ccccc3)CC2C2=NCCN2)cc1` (configuration not stated), the Potency entry with CP269, in the assay on CP291, in the assay on CP297, in the assay on CP305, in the assay with CP315 and in the assay with CP325 was “inactive” throughout. The Potency entry in the assay on CP329, in the assay with CP335 and in the assay with DFO2036 was “inactive” in each case.
Take `O=C(O)C(Cl)Cl`: the Potency entry in the assay with CP269, in the assay on CP286, in the assay on CP291, with CP297, with CP305 and in the assay with CP315 was “inactive” throughout. Also, the Potency entry with CP325, with CP329, in the assay on CP335 and in the assay with DFO2036 was “inactive” in each case.
Regarding `O=[N+]([O-])c1ccc([As](=O)(O)O)cc1`, the Potency in the assay with CP269 is 6.01 µM (active); in the assay with CP286, 7.94 µM (active); in the assay with CP291, 8.49 µM (active); in the assay on CP297 it was 10.7 µM (active); in the assay with CP305, 7.57 µM (active); with CP315, 12 µM (active). Also, the Potency was 9.53 µM (active) in the assay on CP325, 12 µM (active) in the assay with CP329, 4.78 µM (active) in the assay on CP335 and 5.01 µM (active) in the assay with DFO2036.
As to `CCCCCCCCCC(CC)c1ccc(S(=O)(=O)O)cc1` (configuration not stated), the Potency entry with CP269, with CP286, in the assay on CP291, in the assay on CP297, in the assay on CP305 and with CP315 was “inactive” each time. The Potency entry with CP325, in the assay with CP329, with CP335 and in the assay on DFO2036 was “inactive” in each case.
As for `CN[C@@H]1C[C@@H](c2ccc(Cl)c(Cl)c2)c2ccccc21`, the Potency in the assay with CP286 was 12.6 µM (active). The Potency result in the assay on CP297, in the assay on CP315, in the assay on CP325 and in the assay on CP329 was “inactive” throughout.

The values are drawn from PubChem BioAssay (NCATS).
